VP16 counter: VP16 counterscreen qHTS for inhibitors of ROR gamma transcriptional activity | Drosophila S2 Gal4-VP16 UAS-luciferase, luminescence, 20 h | Potency, µM (series often up to 53.6 µM), inactives show top-dose activity, negative = inhibition, most hits filed as inhibitors | hit rate 3.5% among 310,000;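 note: Gal4-VP16 expression switched on by copper sulfate through the metallothionein promoter; nearly all actives have a fitted effect of over 50% in size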
RORg inh: qHTS for inhibitors of ROR gamma transcriptional activity | Drosophila S2 Gal4-RORgamma UAS-luciferase reporter, 20 h | AID 2551, 2010 | Potency, µM (doses to about 53.6 µM), inactives show top-dose activity change, negative = inhibition, usual class: inhibitors | Nuclear receptor ROR-gamma (Mus musculus), P51450 | hit rate 5.4% among 310,000; note: nearly all actives have a fitted effect of over 60% in size
Target sequence (P51450 whole entry, looked up, the tested form may be a part): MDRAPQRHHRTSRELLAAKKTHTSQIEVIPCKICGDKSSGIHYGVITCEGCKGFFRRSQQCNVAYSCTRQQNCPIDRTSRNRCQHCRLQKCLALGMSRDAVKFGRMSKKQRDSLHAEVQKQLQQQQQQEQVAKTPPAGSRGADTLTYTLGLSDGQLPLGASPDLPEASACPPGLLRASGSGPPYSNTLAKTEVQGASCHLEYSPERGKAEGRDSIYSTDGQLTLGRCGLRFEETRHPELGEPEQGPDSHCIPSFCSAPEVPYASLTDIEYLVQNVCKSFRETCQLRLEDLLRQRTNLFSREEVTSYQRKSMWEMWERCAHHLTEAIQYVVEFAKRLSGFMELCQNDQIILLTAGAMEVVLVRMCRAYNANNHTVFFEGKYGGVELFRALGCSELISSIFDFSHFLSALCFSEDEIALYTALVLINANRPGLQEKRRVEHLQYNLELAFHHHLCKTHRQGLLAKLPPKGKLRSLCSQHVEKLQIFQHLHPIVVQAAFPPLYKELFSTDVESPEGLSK
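Read-out: Photinus luciferase luminescence; inhibitors lower reporter signal. Insect Schneider cells with Gal4-ROR gamma fusion under metallothionein promoter, UAS reporter; 700 uM final copper sulfate induction, 20 hr, ambient temperature.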
Luc counter: Counterscreen for Luciferase (Kinase-Glo TM) Inhibition; Luciferin 4-monooxygenase (Photuris pensylvanica), Q27757; Kinase-Glo luciferase, ATP luminescence, 8 min; Potency, µM (titrated, usually from 38.3 µM), inactives show at the highest dose activity change, negative = inhibition, most hits filed as inhibitors; hit rate 0.28% among 200,000; AID 1379, 2008; note: nearly all actives have a fitted effect of over 60% in size
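Light output from Kinase-Glo luciferase with luciferin and 10 uM ATP in 50 mM imidazole pH 7.2, KCl, MgCl2, Tween 20, BSA; compound pin-delivered, 8-min ambient incubation, then luminescence read.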
Numbers without * were called inactive; u = inconclusive; x = no result given; [ ] = dose if it differs, or a comment. Only some compounds are listed: those with a hit (about 6.4% of all), similar ones and a draw of the others. Calls come from the whole dose curve; as a rule, active = well fitted curve in the direction sought with a large enough effect; inconclusive = small, poorly fitted or top-dose-only effect, or another doubt; inactive = no such curve, though single readings can be large; an effect the other way counts as inactive or inconclusive. % is set by controls: 0 for no effect and ±100 for the full control effect; potency is the fitted concentration of half-maximal effect.

SMILES	VP16 counter	RORg inh	Luc counter
Nc1nc2ccccc2n1/N=C/c1ccc2c(c1)OCO2	u	10µM*	x
Fc1ccc(N/N=C/c2ccncc2)c(F)c1	18.3%	u	-5.1%
O=S(=O)(NC1CCCCCC1)c1cccc2cccnc12	-6.2%	u	-5.3%
COc1ccccc1CCC(=O)Nc1ccc2c(c1)CN(Cc1ccc(CO)o1)CC2	21.3%	33.1%	x
O=C(c1cccc(F)c1)N1CCC2(CC1)CN(c1cccc(-c3ccccc3)c1)C2	u	71.2%	-0.4%
Cc1ccc(/C=N/NC(=O)c2cccs2)s1	11.2µM*	11.2µM*	-3.5%
Cc1ccc2c(c1)sc(C)[n+]2CCCS(=O)(=O)[O-]	4.4%	1.7%	-7.0%
COCCNC(=S)NNc1ccccc1[N+](=O)[O-]	11.2µM*	u	-2.0%
O=C(Nc1nc(-c2ccccn2)cs1)C1CC1	u	15.8µM*	0.2%
COc1ccc2cc(N=Cc3nc(-c4ccc(C)cc4)oc3O)cnc2c1	8.7%	-10.5%	-0.4%
COCCCn1c(=O)c2ccccc2n(Cc2cccc(C)c2)c1=O	-17.0%	57.2%	x
Cc1csc(/C(=N\O)c2csc(C)n2)n1	4.47µM*	2.82µM*	-3.7%
CO[C@H]1COC(=O)[C@H](C)NC(=O)C/C=C\[C@@H](C)[C@H](OC)COC(=O)C/C=C\[C@@H]1C	-4.3%[10 µM]	2.4%[10 µM]	x
O=C1CC(SC(=NCc2ccc3c(c2)OCO3)Nc2ccccc2)C(=O)N1 (configuration not stated)	13.2%	0.5%	-3.7%
CC(C)N=C=NC(C)C	-4.8%	5.3%	x
O=C(N[C@@H]1CCC(=O)N(CC[C@H](Sc2ccccc2)c2ccccc2)CC1)OCc1ccccc1	5.9%	24.0%	x
S=c1[nH]nc(-c2ccco2)n1/N=C/c1ccccc1Cl	22.4µM*	3.16µM*	x
COc1cc(C)c(S(=O)(=O)NCc2cccnc2)cc1C	-5.3%	1.9%	x
COC(=O)c1cc(NC(=O)c2c(-c3ccccc3)noc2C)ccc1N1CCOCC1	-0.6%	3.0%	x
Cc1cccc(-n2c(C)cc(/C=N\NC(=O)c3ccco3)c2C)c1	u	u	1.4%
Cc1cc(NS(=O)(=O)c2ccc(NC(=O)CCSc3ccc(F)cc3)cc2)nc(C)n1	-3.3%	-5.3%	x
CCCSc1nnc(CSc2ncccn2)n1C	-5.7%	-0.5%	-0.8%
CC(C)c1ccc(/C=N/n2c(COc3ccccc3)n[nH]c2=S)cc1	10µM*	u	x
COc1ccc(NC(=O)c2ccc(-c3ccc([N+](=O)[O-])cc3)o2)cc1	-1.9%	4.7%	10.8%
O=S(=O)(NC(=S)c1ccccc1)c1ccc(Cl)cc1	-27.9%	u	x
SMILES	VP16 counter	RORg inh	Luc counter
Cc1cccc(N2C(=N)SCC2=O)c1C	2.1%	-7.7%	-1.8%
CC(C)Cn1c(-c2ccccc2F)n[nH]c1=S	10µM*	5.62µM*	1.6%
COc1ccc2c3c1OC1C[C@@H](O)C=C[C@@]31CCN(C)C2 (some centres not stated)	3.8%	1.3%	1.2%
CC[C@H]1OC(=O)[C@H](C)[C@@H](O[C@H]2C[C@@](C)(OC)[C@@H](O)[C@H](C)O2)[C@H](C)[C@@H](O[C@@H]2O[C@H](C)C[C@H](N(C)C)[C@H]2O)[C@](C)(O)C[C@@H](C)C(=NOCOCCOC)[C@H](C)[C@@H](O)[C@]1(C)O	-6.6%	-1.1%	x
O=c1c2ccc(Cl)cc2[nH]c(=S)n1CCCN1CCOCC1	u	7.94µM*	-0.3%
CC(CCN1CCOCC1)c1ccccc1 (configuration not stated)	1.2%	15.0%	x
O=c1cc(C(F)(F)F)nc(SCc2cccnc2)[nH]1	-1.0%	-3.1%	x
CCOCCCNC(=S)Nc1cc(C)cc(C)c1	10µM*	6.31µM*	-0.6%
CC(C)NCC(O)COC1CCC(C(C)(C)C)CC1 (configuration not stated)	4.4%	-26.2%	x
CCCNC(=O)c1ccc(C)c(NC(=O)C2=C(C)OCCS2)c1	-10.3%	22.1%	x
O=C(Nc1ccc(Br)cc1)c1cc([N+](=O)[O-])cc([N+](=O)[O-])c1	u	-2.1%[1.91 µM]	x
CCc1cccc(C)c1N1C(=O)CC(C)(C)CC1=O	4.6%	-8.2%	x
O=C(Nc1ccc(N2CCCCC2)c(Cl)c1)c1ccc2c(c1)OCCO2	-25.8%	5.9%	-2.9%
COc1ccccc1CNC(=O)c1cccc(-c2ccccc2OC)n1	6.5%	u	1.2%[39.9 µM]
NC(=S)N/N=C\c1c(OCc2ccccc2Cl)ccc2ccccc12	3.16µM*	1.12µM*	1.7%
Cn1nccc1C(=O)NC(=S)Nc1cc(Cl)cc(Cl)c1	12.6µM*	2.51µM*	x
COc1cc(OC)cc(C(=O)Nc2ccc(-c3nc4ccccc4o3)cc2)c1	3.1%	6.8%	-5.0%
COc1ccc(Cn2c(CCCO)nc3ccccc32)cc1OC	10.0%	-10.3%	1.0%
COc1ccccc1-n1c(-c2cn(C)nc2C)n[nH]c1=S	-5.1%	-49.5%	4.8%
Cc1ccccc1NC(=O)CCC(=O)OCC(=O)c1ccc(-c2ccccc2)cc1	10µM*	7.94µM*	-1.5%
CCc1cccc2c(C(=O)CCl)c[nH]c12	14.1µM*	u	x
O=C1CCC2S/C(=C/Nc3ccc(C(F)(F)F)cc3)C(=O)N12 (configuration not stated)	u	1.26µM*	-3.4%
O=C(NCC1CCCCC1)c1nnc(C(=O)NCC2CCCCC2)c2c1[nH]c1ccccc12	1.4%	8.9%	1.7%
Cc1cccc(C)c1OCC(=O)NNC(=S)NC(=O)C1CC1	u	17.8µM*	x
CC(C)NC(=S)NNc1nc2ccccc2s1	3.98µM*	2.51µM*	3.1%
SMILES	VP16 counter	RORg inh	Luc counter
COc1cc(OC)cc(C(=O)NCc2ccc3[nH]c(C)cc3c2)c1	-22.8%	5.8%	0.2%
COCCNC(=O)CS(=O)Cc1nc(-c2ccc(Cl)cc2)oc1C (configuration not stated)	-5.4%	-27.8%	1.1%
O=S(=O)(NCCCSc1ccccc1)c1ccccc1F	7.0%	1.1%	x
CCOC(=O)CNS(=O)(=O)c1ccc(S(=O)(=O)NC2CC2)cc1	-1.1%	u	x
O=C(c1cc(F)c(F)cc1Cl)N1CCN(c2ncccn2)CC1	7.2%	-5.8%	x
COc1ccc(CC(N)C(=O)N[C@H]2[C@@H](O)[C@H](n3cnc4c(N(C)C)ncnc43)O[C@@H]2CO)cc1 (some centres not stated)	u	u	1.1%[39.9 µM]
Cc1ccc(-c2cc(C(=O)N3CCCC3)no2)cc1	7.08µM*	11.2µM*	-13.3%
Cc1ccc(NCCC#N)cc1C	-9.6%	-10.0%	-1.1%
CC1=CC(c2ccc(Cl)cc2)n2nc(NC(=O)CCC(=O)O)nc2N1 (configuration not stated)	-0.3%	14.9%	x
CN(CCO)c1cc(Sc2nc3ccccc3s2)c2nonc2c1[N+](=O)[O-]	12.6µM*	11.2µM*	-0.7%
CCC1(C(=O)OC)CCc2c(cc(OC)c3ccccc23)C1=O (configuration not stated)	6.0%	-20.8%	x
Cc1ccccc1OCCn1c(=S)[nH]c2ccccc21	4.47µM*	2.51µM*	x
O=C1CCCC/C1=C/Nc1cccc(C(F)(F)F)c1	-6.4%[10 µM]	u	-6.0%
COc1ccc(CNCc2cccc(Cl)c2)cc1	23.0%	-1.1%	-0.7%
CCn1cc(C(=O)C(F)(F)F)c2ccccc21	-12.0%	5.1%	-0.6%

Source: PubChem (National Center for Advancing Translational Sciences (NCATS))
